Hits are enriched below; roughly 3.5% of the tested compounds scored in any of these assays.
FBW7 activator – activators of human E3 ligase FBW7 | Q969H0 | AlphaScreen FBW7–phospho-cyclin E peptide binding, activator screen | actives 0.13% (n = 650,000) | normalized activity (activation), % at 26.1 µM; in the data active = normalized activity above about 1.9%;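 note: purified mutant Fbw7 with reduced substrate affinity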
TEAD-YAP inh – TEAD-YAP interaction inhibition; inhibition, % at 9.12 µM; HEK-TIYL cells, TEAD-Gal4/YAP UAS-luciferase luminescence; actives 1.4% (n = 640,000); in the data active = inhibition above about 32%;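 note: 0% = median of test compound wells and 100% = reference inhibitor wells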
GPR151 activ – human GPR151 activation; Q8TDV0; actives 1% (n = 650,000); AID 1508602; PathHunter beta-arrestin GPR151 cells, luminescence; activation, % at 11.2 µM; in the data active = activation above about 4.9%;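 note: 0% = median of compound wells and 100% = cells with positive control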
MITF inh – inhibitors of human MITF; O75030; inhibition, % at 2.6 µM; AlphaScreen MITF homodimerization, bead proximity signal; actives 0.91% (n = 650,000); in the data active = inhibition above about 50%;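 note: 0% = vehicle wells with protein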
Target sequence (O75030 whole entry, looked up): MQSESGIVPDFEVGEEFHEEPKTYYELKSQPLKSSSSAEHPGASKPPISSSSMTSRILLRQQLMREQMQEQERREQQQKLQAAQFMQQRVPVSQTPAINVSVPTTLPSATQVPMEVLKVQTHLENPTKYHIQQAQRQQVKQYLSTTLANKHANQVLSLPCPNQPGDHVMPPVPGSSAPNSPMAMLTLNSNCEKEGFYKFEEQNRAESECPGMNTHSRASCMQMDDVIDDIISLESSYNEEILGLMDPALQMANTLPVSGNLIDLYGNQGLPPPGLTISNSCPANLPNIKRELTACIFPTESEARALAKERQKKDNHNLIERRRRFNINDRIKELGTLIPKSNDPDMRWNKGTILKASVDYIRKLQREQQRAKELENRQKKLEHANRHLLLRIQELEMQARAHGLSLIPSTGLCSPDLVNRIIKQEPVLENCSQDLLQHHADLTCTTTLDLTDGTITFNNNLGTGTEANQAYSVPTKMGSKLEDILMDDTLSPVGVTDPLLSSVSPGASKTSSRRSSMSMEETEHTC
GPR151 conf act – human GPR151 activation, confirmation screen. shares compounds with GPR151 activ. GPR151 PathHunter beta-arrestin cells, luminescence, 90 min; % of EA-reagent control over plate median. activation, % at 11.2 µM. 6,700 tested, under 10 active. AID 1508609;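 active = mean percent activation across replicates above the confirmation screen cutoff of 4.91%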
GPR119 counter – activates human GPR119 in a GPR151 counter-screen; shares compounds with GPR151 activ; GPR119 PathHunter beta-arrestin cells, luminescence, 90 min; 0 = compound-well median, 100 = enzyme-acceptor control; activation, % at 11.2 µM; actives 0.3% (n = 6,700); AID 1508611;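 active = mean percent activation in the counterscreen above 29.09%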;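 note: counterscreen on off-target GPR119 to flag nonselective hits from the GPR151 activator screen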
* hit, by the source's call; nt = no result shown.

SMILES | FBW7 activator | TEAD-YAP inh | GPR151 activ | MITF inh | GPR151 conf act | GPR119 counter
O=C(Nc1ccc([N+](=O)[O-])cn1)C1CCCCC1 | 0.1 | -3.7 | 9.2* | 12.1 | -0.6 | -9.6
O=S(=O)(NCC1CCCO1)c1ccc(-c2ccc(Cl)cc2)cc1 (stereo not given) | 0.1 | -0.6 | 7.4* | 19.0 | 0.9 | -0.5
Cc1cccc(CC(Cc2nc3ccccc3[nH]2)c2nc3ccccc3[nH]2)c1 (stereo not given) | -0.2 | 11.6 | 5.6* | 6.0 | -0.3 | -11.1
COc1ccc(CN2CCN(c3ccc([N+](=O)[O-])cc3)CC2)cc1O | 0.1 | 36.4* | 6.7* | 49.5 | 0.2 | 18.2
Clc1ncnc2c1oc1ccccc12 | -0.1 | 0.7 | 9.1* | 4.8 | 0.8 | -2.6
O=C(CCC(=O)Nc1ccc(Nc2ccccc2)cc1)Nc1ccc(Nc2ccccc2)cc1 | -0.1 | 6.6 | 1.3 | 8.1 | nt | nt
CCc1ccc(OCC2c3cc(OC)c(OC)cc3CCN2C(=O)c2ccccc2OC)cc1 (stereo not given) | 0.1 | -1.1 | -0.8 | 11.6 | nt | nt
CCOC(=O)C1=C(c2ccccc2)NC(=O)NC1c1cccc([N+](=O)[O-])c1 (stereo not given) | -0.1 | 9.7 | -0.5 | -4.9 | nt | nt
O=C(Oc1cccc(NC(=O)c2ccco2)c1)c1cccc(S(=O)(=O)N2CCOCC2)c1 | 0.6 | -12.2 | -3.3 | 18.0 | nt | nt
CC1CCN(S(=O)(=O)c2ccc(NC(=O)CSc3nc4ccccc4o3)cc2)CC1 | 0.1 | 10.5 | 16.0* | 4.2 | 2.2 | 26.5
c1ccc(-c2nn3cnnc3c3ccccc23)cc1 | -0.2 | -14.9 | 1.1 | 6.3 | nt | nt
COc1cccc(NC(=O)CSc2cn(CC(=O)N3CCOCC3)c3ccccc23)c1 | 0.6 | 2.3 | -0.3 | 0.0 | nt | nt
CC/C(C)=N/NC(=O)c1ccc(C(=O)N/N=C(\C)CC)cc1 | 0.1 | 4.3 | 8.3* | -16.9 | -0.2 | 5.6
CCN(Cc1c(C(=O)OC)nnn1-c1nonc1N)c1ccccc1 | 0.1 | -6.2 | 5.1* | 11.9 | -1.2 | -20.2
O=C(Cc1cn(-c2ccc(Nc3cnccn3)nn2)c2ccccc12)NCCOc1ccccc1 | 0.0 | 9.8 | 6.2* | 7.3 | -0.6 | -6.1
O=C1C(Cl)=C(Cl)C(=O)N1c1ccccc1 | 0.7 | 9.0 | -0.9 | 15.4 | nt | nt
O=C(Nc1ccc(F)cc1)C(=O)c1cn(CC(=O)N2CCCC2)c2ccccc12 | 0.5 | -7.8 | -2.3 | -4.3 | nt | nt
CCc1ccc(NC(=O)c2ccc(F)c(S(=O)(=O)N(CC)Cc3ccccc3)c2)cc1 | -0.2 | -2.2 | -0.1 | -5.1 | nt | nt
O=c1[nH]c(Cc2ccccc2)nc2c1C1(CCCCC1)Cc1ccccc1-2 | -0.4 | -7.3 | 5.1* | -18.4 | 1.0 | 13.6
Cc1cc(C)nc(SCc2cc(=O)c(OC(=O)c3ccc(Cl)cc3Cl)co2)n1 | 0.3 | -6.0 | -2.0 | 2.7 | nt | nt
O=C(CSc1nc2ccccc2s1)N1CCCc2ccccc21 | 0.6 | 7.2 | -0.5 | 9.1 | nt | nt
CC(C)(CCl)NS(=O)(=O)c1ccccc1 | -0.1 | 3.6 | 0.5 | -2.0 | nt | nt
CCOC(=O)c1[nH]c2ccccc2c1NC(=O)c1cc(Cl)ccc1OC | 0.0 | 4.0 | -0.1 | -10.2 | nt | nt
CCCCNC(=O)CSc1nnc(NC(C)=O)s1 | 0.1 | 3.8 | 6.4* | -3.2 | 0.4 | 1.1
CC(=O)c1ccc(NC2=C(N3CCOCC3)C(=O)c3ccccc3C2=O)cc1 | -0.4 | 0.2 | -0.2 | 3.1 | nt | nt
SMILES | FBW7 activator | TEAD-YAP inh | GPR151 activ | MITF inh | GPR151 conf act | GPR119 counter
O=C1C(=O)N(CC(=O)c2ccccc2C(F)(F)F)c2ccc(Br)cc21 | 0.0 | 17.5 | -0.3 | 0.2 | nt | nt
Nc1c(C(=O)c2ccc(F)cc2)sc2nc(-c3ccccc3)cc(-c3ccccc3)c12 | 0.1 | 2.8 | 1.0 | -4.3 | nt | nt
O=C(N/N=C/c1ccncc1)c1cc2ccccc2cc1O | -0.1 | 2.7 | 5.0* | 10.4 | -2.2 | -12.6
O=C(CCl)N(CC1CCCO1)C1CCS(=O)(=O)C1 (stereo not given) | 0.2 | 5.6 | -1.5 | -16.1 | nt | nt
COc1ccc(CNC(=O)CCc2c(C)nc3c(c(C)nn3C(C)(C)C)c2C)cc1 | 0.0 | -16.6 | 7.2* | 6.7 | -0.7 | -9.3
COc1ccc2c(c1)NC(C)(C)c1sn(-c3ccccc3C)c(=S)c1-2 | -0.5 | -18.9 | 0.9 | 3.5 | nt | nt
Cc1c(-c2cccc(NC(=O)C3CCCCC3)c2)nc2ncccn12 | 0.1 | -5.2 | 1.4 | 2.4 | nt | nt
Cc1ccc(C(=O)N2CCC3(CCC(CNC(=O)c4ccccn4)O3)CC2)cc1C (stereo not given) | 0.1 | 11.0 | -0.8 | 13.6 | nt | nt

Screening data: PubChem, The Scripps Research Institute Molecular Screening Center
